26 compounds from PubChem BioAssay (NCI) can be followed below.

Values joined by “and” are separate entries in the source; they are usually repeats but may differ in a detail not shown here. Equal values may be shown once. The panel holds about 83,000 compounds, 20% with a hit somewhere; the sample as a whole holds those more often.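 Growth was measured after 48 h exposure to one concentration of compound in 96-well plates. Values under 10 count as active.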 Values without a mark were called inactive. Active and inactive are the calls of the source.

For this test, the system named is MDA-MB-468 breast. Nature of the test: NCI-60 one-dose screen, 48 h (100 = growth as untreated, 0 = no growth, -100 = all killed). To be noted: 10 µM unless noted.
`CCn1c(=S)sc2c(Nc3ccc(F)cc3)nc(-c3cccnc3)nc21`: the growth was 79.8%.

For the compound `O=C1NC(=O)C(=Cc2cn(Cc3cn(Cc4ccc(Cl)cc4Cl)nn3)c3ccccc23)C(=O)N1`, the growth was 2.08% (active). `Cc1ccc2c(N/N=C\c3ccco3)cc(C)nc2n1`: the growth was 70.2%. The result for `CCN(Cc1ccccc1)C1CCN(Cc2cc(Br)ccc2O)CC1` reads 25.5%. Next, `COC(=O)/C=C/c1cc(OC(C)=O)c2c(c1)[C@@H](C(=O)OC)[C@H](c1ccc(OC(C)=O)c(OC(C)=O)c1)O2`: -1.27% (active). The result for `Oc1cc(O)c2c(=S)cc(-c3ccc(Cl)cc3)oc2c1` reads -6.34% (active); that for `CC(C)N=c1cc2n(-c3ccc(Cl)cc3)c3ccccc3nc-2cc1Nc1ccc(Cl)cc1`, -45.1% (active) and -53.3% (active) and -42.4% (active); that for `CCCCC(O)(c1ccc(Cl)cc1)C(CN1CCOCC1)c1ccc(Cl)cc1` (stereo unspecified), 24.7%. Turning to `BrC1=C(Br)C(Br)(Br)C(Br)=C1Br`, the growth is 97.7%. Next, `COc1cc(-c2csc(NC(=O)Nc3cccc(C(F)(F)F)c3)n2)cc(OC)c1OC`: 19.3%. As to `CC(=O)Nc1ccc(S(=O)(=O)c2ccnc3cc(Cl)ccc23)cc1`, the growth is 9.85% (active). Next, `COc1ccc(/C=C/C(c2cc(OC)c(OC)c(OC)c2)n2cncn2)cc1` (stereo unspecified): 40.9%; `CCOC(=O)C1=C(Nc2ccc(Br)cc2)C(=O)N(CC)C1`: 101%. As to `NS(=O)(=O)c1ccc(C(=O)NN2C(=O)c3ccccc3C2=O)cc1`, the growth was 122%. Next, `CC(CN1CCCCC1)C(=O)c1ccccc1` (stereo unspecified): 105%.

As to `O=C(O)C1C2C=CC(C2)C1C(=O)O` (stereo unspecified), the growth is 119% and 22.9% and 92.2%. In the case of `Cn1cc(-c2nc(N)nnc2-c2c[nH]c3ccccc23)c2cc(Br)ccc21`, the growth is 33%. Next, `C/C(=N/O)c1ccc(F)cc1`: 75%; `COc1ccc(-c2nn(-c3ccc(Cl)cc3)cc2-c2nc3ccccc3[nH]2)cc1`: 106%; `COc1ccc2cc(C(=O)N3CCC([C@@H](C)C(=O)NCc4ccc5c(c4)OCO5)CC3)[nH]c2c1`: 41.1% [50 µM]. Take `COc1cc(C)c2sc3ccccc3c(=O)c2c1NCCN(C)C`: the growth was 49%. The result for `COc1cc(-c2cc(-c3ccc(Nc4nc(Nc5ccccc5)nc(Nc5ccc(Cl)cc5)n4)cc3)nc(N)n2)cc(OC)c1OC` reads 90.7%; that for `CC/C(=N\N=C(/CC)c1ccc(Br)cc1)c1ccc(Br)cc1`, 110%. Consider `COc1cc2c(c(OC)c1OC)-c1ccc(OC)c(=O)cc1[C@@H](NC(C)=O)CC2`, for which the growth was -8.64% (active) and -2.19% (active).

As for `COc1ccc(C(=O)c2cc3c(N)c(C(=O)Nc4cccc(OC)c4)sc3nc2C)cc1`, the growth is 4.38% (active). On to `O=C1c2cccc3cccc(c23)C(=O)N1N1C(=O)c2cccc3c(N4CCOCC4)ccc(c23)C1=O`, for which the growth is 99.9%.
